Bioassay records from PubChem.
In the library only some 2.1% were active in any assay of this set; here they are far more common.
PLC-beta3 inh: blocks human PLC-beta3 enzyme activity. Purified PLC-beta3, fluorogenic substrate, fluorescence. AID 720704. inhibition, % at 12.2 µM. 370,000 compounds, 0.18% hits. Q01970; in the data active means inhibition above about 11%;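 further: 0% = median of compound wells on plate and 100% = full blocker control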
PLC-gamma1 inh: PLC-gamma1 (human) inhibition, primary screen. AID 720700. inhibition, % at 12.2 µM. purified PLC-gamma1, fluorogenic substrate, fluorescence. P19174. 370,000 compounds, 0.84% hits
ADAM17 inh: ADAM17 inhibition, QFRET primary screen | P78536 | recombinant ADAM17, EDANS/DABCYL FRET peptide cleavage | inhibition, % at 6.95 µM | 370,000 compounds, 0.83% hits;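 active means inhibition above the mean of compounds lying between control limits plus 3 SD, set per campaign, cut at about 8.5% in these data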;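 further: 0% = DMSO-only wells as the low control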
Rce1 inhib: blocks yeast Ras-converting enzyme; Q03530; yeast membranes, quenched prenylated peptide cleavage fluorescence; calls only; 290,000 compounds, 0.27% hits; AID 2563;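 active means fall in fluorescence gain of 50% or more versus controls, with final raw signal at or below 3038400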;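 further: plate controls were neutral control wells for no effect and wells lacking membranes for full effect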
ADAM10 inh: ADAM10 inhibition, QFRET primary screen; 370,000 compounds, 0.62% hits; AID 720582; recombinant ADAM10, EDANS/DABCYL FRET peptide cleavage, 3 h; inhibition, % at 7 µM; O14672;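 active means inhibition above a per-campaign cutoff equal to the mean of compounds falling between control-based bounds plus 3 SD, cut at about 20% in these data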;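 further: 0% = DMSO wells while the 100% control is not disclosed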
Target sequence (O14672 214-748 limits assumed): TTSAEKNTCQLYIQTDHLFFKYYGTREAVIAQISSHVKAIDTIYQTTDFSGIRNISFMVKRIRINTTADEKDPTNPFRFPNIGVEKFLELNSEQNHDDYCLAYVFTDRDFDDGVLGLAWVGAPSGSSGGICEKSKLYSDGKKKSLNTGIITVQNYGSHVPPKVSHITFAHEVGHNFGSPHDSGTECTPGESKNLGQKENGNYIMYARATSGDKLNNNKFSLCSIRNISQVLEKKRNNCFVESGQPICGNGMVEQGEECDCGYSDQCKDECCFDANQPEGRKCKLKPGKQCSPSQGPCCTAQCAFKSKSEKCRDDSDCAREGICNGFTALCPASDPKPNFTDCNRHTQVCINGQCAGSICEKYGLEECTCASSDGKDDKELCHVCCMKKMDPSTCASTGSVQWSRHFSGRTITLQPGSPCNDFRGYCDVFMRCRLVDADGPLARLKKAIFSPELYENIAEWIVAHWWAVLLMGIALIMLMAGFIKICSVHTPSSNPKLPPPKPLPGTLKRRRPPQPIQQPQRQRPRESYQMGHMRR
PLCgamma1 ctr: PLC-gamma1 inhibition, counter-screen for PLC-beta3 hits; inhibition, % at 12.3 µM; shares compounds with PLC-gamma1 inh; AID 743258; purified PLC-gamma1, fluorogenic substrate, fluorescence; 3,300 compounds, 3.1% hits
PLCbeta3 conf: confirmation of human PLC-beta3 inhibitors; shares compounds with PLC-gamma1 inh; purified PLC-beta3, fluorogenic substrate fluorescence; inhibition, % at 12.3 µM; 3,300 compounds, 1% hits; in the data active means inhibition above about 11%
The depositor's hits bear a star; i = inactive; . = not tested or not shown. Unless noted, no stated cut-off is given here; in the data, active means inhibition above about 9.5%; inactive means the rest.

SMILES	PLC-beta3 inh	PLC-gamma1 inh	ADAM17 inh	Rce1 inhib	ADAM10 inh	PLCgamma1 ctr	PLCbeta3 conf
CCCSc1nc(C)c(CC(=O)OCC)c(=O)[nH]1	7	9.7*	3	i	3	3	3
Cc1nn(CCC(N)=O)c2nc(-c3cccs3)cc(C(F)(F)F)c12	-195	-171	i	i	i	.	.
CC(C)CC(=O)OCc1cn(-c2ccccc2)nn1	6	15*	6	i	12	-4	-1
CCOc1ncccc1C(=O)N=c1sccn1C	-2	12*	7	i	-14	-4	1
COc1cc(/C=C2/CC/C(=C/c3ccc(O)c(OC)c3)C2=O)ccc1O	-82	-57	4	i	10	.	.
O=C(CN1CCN(c2ccccc2)CC1)NC(=O)NCc1ccco1	1	11*	3	i	5	-6	-4
Cc1ccc(C(CC(=O)NCCCN(C)C)c2ccc(OC(C)C)cc2)cc1 (stereo unspecified)	-3	0	-2	i	-2	.	.
O=[N+]([O-])c1ccc(N2CCN(Cc3ccc([N+](=O)[O-])o3)CC2)cc1	0	9.8*	8	i	4	1	2
CN(CC1CCOCC1)C(=O)CC1C(=O)NCCN1Cc1ccc(F)c(F)c1 (stereo unspecified)	-34	-50	-16	i	-30	.	.
CC(C(=O)O)N1C(=O)/C(=C/c2cccn2C)SC1=S (stereo unspecified)	-6	-6	2	.	9	.	.
CC(SC(C)C(=O)NN=Cc1cccc(Cl)c1)C(=O)NN=Cc1cccc(Cl)c1 (stereo unspecified)	11*	9	4	.	-2	-12	-4
CCOC(=O)[C@H]1[C@H]2COc3ccccc3[C@@H]2N2C(=O)c3cc(F)c(F)cc3NC(=O)[C@@]12C	5	4	3	.	0	.	.
C[C@H](CO)N1C[C@H](C)[C@@H](CN(C)C(=O)Nc2ccc(C(F)(F)F)cc2)Oc2ccc(NC(=O)Nc3ccccc3)cc2C1=O	3	4	7	.	16	.	.
CC1=C(C(=O)Nc2ccccn2)C(c2ccc(Br)cc2)NC(=S)N1 (stereo unspecified)	5	15*	3	i	-11	-2	-2
CS(=O)(=O)c1[nH]nc(-c2cccc(Cl)c2)c1C#N	-7	-1	-1	i	-1	.	.
COc1ccc(C(=O)Nc2ccc(Cl)cc2C(=O)NCc2ccco2)cc1OC	-11	-8	-3	i	-9	.	.
COc1ccc(NS(=O)(=O)c2cc(NC(=O)c3ccccc3F)ccc2N2CCCC2)cc1	-7	1	8	i	16	.	.
Cc1ccsc1C(=O)N1CCCC(C)(C(=O)NS(=O)(=O)C2CC2)C1 (stereo unspecified)	5	9.8*	2	.	2	0	3
CC1=NN(c2ccc(Cl)cc2)C(=O)C1	8	13*	3	i	7	-6	-3
Cn1ccc2c(-c3ccc4[nH]ccc4c3)cc3c(c21)C1CCC3O1 (stereo unspecified)	-37	-25	-31	.	-118	.	.
Nc1nc(Nc2ccccc2)nc(NCc2ccccc2)c1[N+](=O)[O-]	-6	2	2	i	16	.	.
O=C(NCCCCO)c1ccc2c3c(cccc13)CC2	-27	-44	-41	i	-111	.	.
CCCCCCC12C(=Cc3cc(C)ccc31)c1ccccc1C(CC(=O)NCc1ccccc1)N2C(=O)OC (stereo unspecified)	-13	-8	-7	.	-22	.	.
O=c1[nH]cnc2c1ncn2[C@@H]1C[C@@H](O)[C@H](CO)O1	-5	7	-8	i	-3	.	.
Cc1ccc(C(=O)N2CCN(S(=O)(=O)c3ccc(C)c([N+](=O)[O-])c3)C2)cc1	7	10*	4	i	3	-2	-1
O=C(NCCN1CCOCC1)Nc1ccc(Cl)cc1	-1	12*	-6	i	-2	-3	1
COc1cc(Cl)c(C)cc1NC(=O)CN(C)Cc1cccc(OC)c1OC	-8	10*	3	i	8	-6	-5
O=S(=O)(NCc1cccs1)c1ccc(Br)cc1	-3	0	2	i	2	.	.
